Experimental findings from PubChem BioAssay AID2061166 (Soto Lab, Mitchell Center for Alzheimers Disease and …, 2025) are described below.

Molecules are shown by their SMILES. Unmarked numbers belong to inactive results. Calls of active or inactive are those of the source.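 The calls were made as follows: active = mean tau seeding fluorescence area under 1% of vehicle, meaning inhibition above a set limit; inactive = the rest.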

Microtubule-associated protein tau (Homo sapiens), sequence (P10636 whole entry, looked up): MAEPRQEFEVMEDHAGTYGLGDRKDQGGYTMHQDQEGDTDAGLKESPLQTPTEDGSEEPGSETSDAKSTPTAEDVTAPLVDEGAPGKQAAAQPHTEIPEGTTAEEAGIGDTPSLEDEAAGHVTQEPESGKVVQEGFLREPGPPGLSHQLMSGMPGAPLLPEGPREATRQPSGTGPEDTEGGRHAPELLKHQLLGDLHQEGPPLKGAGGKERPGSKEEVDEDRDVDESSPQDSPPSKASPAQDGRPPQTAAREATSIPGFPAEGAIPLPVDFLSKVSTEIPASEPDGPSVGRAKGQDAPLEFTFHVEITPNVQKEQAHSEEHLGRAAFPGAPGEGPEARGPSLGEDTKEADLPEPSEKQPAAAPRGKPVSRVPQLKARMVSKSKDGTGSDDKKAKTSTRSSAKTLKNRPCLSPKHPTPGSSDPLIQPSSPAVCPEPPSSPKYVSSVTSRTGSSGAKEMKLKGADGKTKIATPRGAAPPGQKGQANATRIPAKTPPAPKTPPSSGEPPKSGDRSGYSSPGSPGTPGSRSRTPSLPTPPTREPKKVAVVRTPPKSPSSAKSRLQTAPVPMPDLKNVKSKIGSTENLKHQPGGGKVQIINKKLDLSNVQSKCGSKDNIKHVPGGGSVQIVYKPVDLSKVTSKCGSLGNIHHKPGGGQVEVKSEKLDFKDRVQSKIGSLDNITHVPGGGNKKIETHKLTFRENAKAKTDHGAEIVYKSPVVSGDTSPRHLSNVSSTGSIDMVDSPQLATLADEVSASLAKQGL

The experiment addresses Microtubule-associated protein tau (Homo sapiens) (UniProt P10636). Description: blockers of AD brain-seeded tau fibril growth – biochemical, seed amplification, ThT fluorescence, primary screen (AID 2061166). As to conditions: Recombinant tau seeded by AD brain, ThT fluorescence AUC; at 100 µM; stronger effect = higher value.
As to `CC(C)(Sc1cc(C(C)(C)C)c(O)c(C(C)(C)C)c1)Sc1cc(C(C)(C)C)c(O)c(C(C)(C)C)c1`, the inhibition is 23%.
On to `COc1cc(C(C)=O)ccc1OCCCN1CCC(c2noc3cc(F)ccc23)CC1`, for which the inhibition is -61.2%.
Take `CN(C)CC(c1ccc(O)cc1)C1(O)CCCCC1` (stereo not drawn): the inhibition was 15.1%.
With `CC1CCC2(OC1)OC1CC3C4CC=C5CC(O)CC(O)C5(C)C4CCC3(C)C1C2C` (stereo not drawn) the figure was 13.9%; with `CCN(CC)CCCC(C)Nc1c2ccc(Cl)cc2nc2ccc(OC)cc12` (stereo not drawn), 72.2%.
Take `CS(=O)(=O)c1ccc(C(=O)Nc2ccc(Cl)c(-c3ccccn3)c2)c(Cl)c1`: the inhibition is 44%.
As to `CC(=O)Oc1ccccc1C(=O)O`, the inhibition was 2.58%.
With `N=c1ccc2nc3ccc(N)cc3sc-2c1` the figure was 100% (active); with `Clc1cccc(Cl)c1NC1=NCCN1`, -11.7%.
As for `Cc1ccc(C(C)C)cc1O`, the inhibition was 10.5%.
For `CC1CCC2(C(=O)O)CCC3(C)C(=CCC4C5(C)CC(O)C(O)C(C)(CO)C5C(O)CC43C)C2C1C` (stereo not drawn), the inhibition is 31%.
With `CC1(C)SC2C(NC(=O)C(N)c3ccc(O)cc3)C(=O)N2C1C(=O)O` (stereo not drawn) the figure was -6.81%.
With `C#CCNC1CCc2ccccc21` (stereo not drawn) the figure was -62.3%; with `Cc1c(C(=O)NN2CCCCC2)nn(-c2ccc(Cl)cc2Cl)c1-c1ccc(Cl)cc1`, 50.7%.
With `Nc1nc2[nH]cc(CCc3ccc(C(=O)NC(CCC(=O)O)C(=O)O)cc3)c2c(=O)[nH]1` (stereo not drawn) the figure was 15.2%; with `NC(=O)NO`, -49.7%.
Consider `CCc1nc(N)nc(N)c1-c1ccc(Cl)cc1`, for which the inhibition is -7.97%.
Regarding `Cc1ccc(C(=O)c2cc(O)c(O)c([N+](=O)[O-])c2)cc1`, the inhibition was 77.7%.
For `CN(C)c1ccc2nc3ccc(=[N+](C)C)cc-3sc2c1`, the inhibition was 100% (active).
On to `CN=c1ccc2nc3ccc(N)cc3sc-2c1`, for which the inhibition was 100% (active).
With `CCN(C(=O)c1c(O)c2c(Cl)cccc2n(C)c1=O)c1ccccc1` the figure was 20%; with `O=C(O)c1cc(-c2ccccc2)nc2ccccc12`, 3.74%; with `CCC1=CC2CN(C1)Cc1c([nH]c3ccccc13)C(C(=O)OC)(c1cc3c(cc1OC)N(C)C1C(O)(C(=O)OC)C(OC(C)=O)C4(CC)C=CCN5CCC31C54)C2` (stereo not drawn), 27%.
For `CN(C)CCCN1c2ccccc2Sc2ccc(Cl)cc21`, the inhibition is 25.9%.
Consider `O=C(O)c1ccccc1O`, for which the inhibition was 11.4%.
In the case of `NC(=O)OCC(COC(N)=O)c1ccccc1`, the inhibition is -8.84%.
For the compound `Nc1c(N=Nc2ccc(-c3ccc(N=Nc4cc(S(=O)(=O)O)c5ccccc5c4N)cc3)cc2)cc(S(=O)(=O)O)c2ccccc12`, the inhibition is 100% (active).
With `Cc1ccc(Nc2nccc(N(C)c3ccc4c(C)n(C)nc4c3)n2)cc1S(N)(=O)=O` the figure was -1.27%; with `COc1cc(C(=O)NCc2ccc(OCCN(C)C)cc2)cc(OC)c1OC`, 10.7%.
With `CC(C)COc1ccc(CNC(=O)N(Cc2ccc(F)cc2)C2CCN(C)CC2)cc1` the figure was -91.6%; with `CC1OC(OCC2OC(Oc3c(-c4ccc(O)c(O)c4)oc4cc(O)cc(O)c4c3=O)C(O)C(O)C2O)C(O)C(O)C1O` (stereo not drawn), 28.7%.
`O=c1cc(-c2ccccc2)oc2cc(O)c(O)c(O)c12`: the inhibition was 97.6%.
With `Cc1cc(=O)n(-c2ccccc2)n1C` the figure was 8.96%.

What is called inhibition is the relative decrease from the control value, in per cent.
